Only some compounds are listed: those with a hit (about 0.27% of all), similar ones and a draw of the others.
TRPV1 potentiator = human TRPV1 potentiation; Q8NER1; TRPV1-expressing cells, Fluo-8 calcium influx, capsaicin EC20 potentiation; potentiation, % at 8.33 µM; hit rate 0.02% among 320,000; AID 540277; in the data active = potentiation above about 80%; inconclusive = between about 30% and that limit
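TRPV1-expressing cells were cultured overnight at 35.5C and loaded with Fluo-8 calcium dye for 40 to 90 min at room temperature. After a 10 s baseline, compound was added and calcium influx was read kinetically for 3 min (ex 480/em 520 nm).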
TRPV1 agonist = activates the human vanilloid receptor TRPV1 | TRPV1-expressing cells, Fluo-8 calcium influx, agonist mode | hit rate 0.19% among 320,000 | Q8NER1 | activation, % at 8.33 µM; in the data active = activation above about 80%; inconclusive = between about 30% and that limit
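Fluo-8 calcium influx in TRPV1-expressing cells, kinetic read (ex 480/em 520 nm). Compound added and read 3 min for agonist activity, followed by capsaicin at EC20 final and 2 min further read for enhancement.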
TRPML1 ag = human mucolipin-1 channel agonism; Q9GZU1; TRPML1-expressing cells, Ca2+ dye fluorescence, FDSS; activation, % (test concentration not listed); hit rate 0.12% among 410,000; in the data active = activation above about 50%; inconclusive = mostly about 30% to 49%
Target sequence (Q9GZU1 whole entry, looked up): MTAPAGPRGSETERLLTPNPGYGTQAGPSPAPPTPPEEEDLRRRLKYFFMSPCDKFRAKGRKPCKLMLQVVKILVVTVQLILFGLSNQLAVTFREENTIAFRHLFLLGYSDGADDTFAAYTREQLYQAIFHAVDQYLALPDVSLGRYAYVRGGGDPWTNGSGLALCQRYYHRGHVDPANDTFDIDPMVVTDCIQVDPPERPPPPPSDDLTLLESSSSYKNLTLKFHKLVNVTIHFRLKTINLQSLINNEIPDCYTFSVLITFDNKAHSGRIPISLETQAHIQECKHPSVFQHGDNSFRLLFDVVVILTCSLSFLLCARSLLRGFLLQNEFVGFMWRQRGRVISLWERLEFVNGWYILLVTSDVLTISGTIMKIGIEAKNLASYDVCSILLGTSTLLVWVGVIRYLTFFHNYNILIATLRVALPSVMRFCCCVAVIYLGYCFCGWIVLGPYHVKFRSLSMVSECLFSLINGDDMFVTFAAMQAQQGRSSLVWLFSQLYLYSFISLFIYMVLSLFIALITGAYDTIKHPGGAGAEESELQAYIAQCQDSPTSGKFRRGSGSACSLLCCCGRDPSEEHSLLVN
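Tetracycline-induced TRPML1-DL cells are seeded and incubated overnight before loading with a no-wash Ca2+ dye and quencher. Agonist activity is taken from the 110 s fluorescence read following compound pin-transfer on an FDSS, before EC80 54-4 challenge.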
TRPML1 blocker = inhibitors of human TRPML1 channel | hit rate 0.02% among 390,000 | TRPML1-inducible cells, Ca2+ dye fluorescence, FDSS; hits give low values; inhibition of EC80 agonist-evoked calcium signal | activity change, negative = inhibition, % (test concentration not listed) | Q9GZU1 | AID 624415; in the data active = activity change below about -50%; inconclusive = between about -30% and that limit;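 note: stimulus is agonist 54-4 at its EC80 concentration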
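Tet-induced TRPML1-DL cells loaded with Ca8 no-wash calcium dye were read kinetically on FDSS. Compound addition was followed by EC80 agonist 54-4 (4 uM final); inhibition was read over 110 s.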
A number is an active result; . = inactive; ? = inconclusive; / = not tested or not shown.

SMILES	TRPV1 potentiator	TRPV1 agonist	TRPML1 ag	TRPML1 blocker
Fc1ccc(-n2cc(-c3ccccc3)c3c(NCCc4ccccc4)ncnc32)cc1	/	/	.	.
CSc1nnc2c3c4c(sc3nc(-n3nc(C)cc3C)n12)COC(C)(C)C4	.	80	.	.
O=c1oc2c(CN3CCCCC3)c(O)ccc2cc1-c1nc2ccccc2[nH]1	.	85	.	.
O=Cc1ccc(CS)cc1	/	/	.	/
Cc1ccc2nc(/C(C#N)=C/c3ccc(-c4ccccc4C(=O)O)o3)[nH]c2c1	.	.	?	.
COc1ccc(NC(=O)c2oc3ccccc3c2CSC)cn1	.	?	.	.
CN1C(=O)/C(=C\c2ccc(N(C)C)cc2)OC1=S	.	?	82.3	.
COc1ccc(CNC(=S)Nc2cccc(F)c2)cc1	.	87.6	.	.
CCCCCCn1c(=O)[nH]c2nc3cc(N)ccc3nc2c1=O	.	?	51	.
O=C1S/C(=C\c2ccc(N3CCOCC3)o2)C(=O)N1c1ccccc1	.	?	57	.
CCCN1CNc2c(c(=O)[nH]c(=S)n2CCc2ccc3c(c2)OCCO3)C1	/	/	.	/
CCN(CC)c1nc(C=Cc2ccc(N(C)C)cc2)c2nccnc2n1	/	/	64	.
CC(C)CC(=O)OC1C(N2CCOCC2)c2c(ccc(/C=C/C(=O)N3CCOCC3)c2O)OC1(C)C (centres undefined)	.	81.0	.	.
O=C(N/N=C/c1c(O)ccc2ccccc12)c1cccc(C(F)(F)F)c1	.	?	91.5	.
CN(C)S(=O)(=O)c1ccc(NC(=O)c2ccc3ncsc3c2)cc1	.	80.1	.	.
Cc1ccc(C(=O)Nc2ccc3cn[nH]c3c2)cc1S(=O)(=O)N1CCOCC1	.	92	.	.
O=S(=O)(c1ccc(Cl)cc1)c1nnn2c1nc(NCc1ccc3c(c1)OCO3)c1sccc12	/	/	.	.
Nc1ccc2c(c1)Cc1cc([N+](=O)[O-])ccc1-2	.	.	?	.
Cc1ccc(C(=O)Nc2ccc3ncccc3c2)cc1	.	?	.	.
CC(C)(C)n1ncc2c(=O)n(Cc3c(F)cc(Cl)cc3F)cnc21	/	/	.	.
C=C(C)c1cccc(C(C)(C)NC(=O)Nc2ccc(C(N)=O)cc2)c1	.	?	.	.
C=C[C@@H]1c2cc(C)ccc2N(S(=O)(=O)c2ccc(C)cc2)[C@H](c2ccc(C(C)(F)F)cc2)C1(C#N)C#N	/	/	51	/
O=c1ccc2[n+]([O-])c3ccc(O)cc3oc-2c1	.	.	.	.
COc1cc(Nc2nc3ccccc3nc2NS(=O)(=O)c2ccc([N+](=O)[O-])cc2)cc(OC)c1OC	.	.	118.9	?
Cc1ccc(/C=N/NC(=O)c2ccc(-n3cnnn3)cc2)cc1	.	80	.	.
SMILES	TRPV1 potentiator	TRPV1 agonist	TRPML1 ag	TRPML1 blocker
COc1ccc(C(=O)Nc2ccc3ncccc3c2)cc1	.	90.7	.	.
COC(=O)c1c(C)cccc1C1CN=NC12Cc1ccccc1C2=O (centres undefined)	/	/	113	.
O=C(Cc1ccccc1)Nc1nc(-c2cccs2)cs1	.	93.7	.	.
C[C@@H]1CN([C@H](C)CO)C(=O)CCCn2nncc2CO[C@H]1CN(C)S(=O)(=O)c1ccccc1	/	/	.	.
COc1ccc(C2=NN(C(=O)CCC(=O)O)C(c3ccccc3)C2)cc1 (centres undefined)	.	.	.	.
CCCCCCN1C=CC(=C/C=C(\C#N)C(=O)OCC)C=C1	.	?	60	.
CCOc1ccc(CNC(=O)C(C)n2ncn3cccc3c2=O)cc1 (centres undefined)	/	/	.	.
COc1cc(-c2cc3n(C)c(C)c(CCC(=O)NCc4ccccc4)c(=O)n3n2)cc(OC)c1OC	/	/	.	.
CCC(=O)NC(c1ccc(OC)cc1)c1cc(Cl)c2cccnc2c1O (centres undefined)	.	84	.	.
CN(CC(=O)Nc1ccc(OC(F)(F)F)cc1)S(=O)(=O)c1ccc2c(c1)CCC(=O)N2	/	/	.	.
CCc1ccccc1NC(=O)CSc1nnc(-c2nonc2NC(C)=O)n1C	/	/	.	.
CSc1nc2sc3c(c2c(=O)n1-c1ccc(C)c(Cl)c1)CCN(C(C)=O)C3	/	/	.	.
Cc1ccc(C2C(C#N)=C(N)SC(N)=C2C#N)cc1	.	.	.	.
CC(C)(C)c1csc(NC(=O)c2ccccc2O)n1	.	.	.	.
Cc1cc(N(C)C)c(C)cc1/C=C/c1ccnc2ccccc12	/	/	.	/
COc1cc(OC)c(NC(=O)CCc2c(C)nc3ncnn3c2C)cc1Cl	/	/	.	.
CCOc1ccc(CNC(=O)CCn2c(=O)c3cccn3c3cccnc32)cc1	/	/	.	.
O=C(NCC1COc2ccccc2O1)c1cccs1 (centres undefined)	.	.	.	.
C/C(=N\NC(=S)NC(C)C)c1ccccc1	.	.	/	/
CSc1ccc(CCNC(=O)CCCn2nc(C)c3sc4ccccc4c3c2=O)cc1	/	/	.	.
O=C(Nc1nnc(-c2ccc(Cl)cc2)o1)Nc1ccccc1Cl	.	.	.	.
CC(C)(C)c1ccc(C(=O)NNC(=O)C2CCCCC2)cc1	.	90.4	.	.
Cc1ccc2nc(NC(=O)c3ccc4c(c3)OCO4)sc2c1	.	82	.	.
COc1cc(C=C2Cc3ccccc3C2=O)cc(OC)c1OC	/	/	.	/
COc1ccccc1/C=C/C(=O)Nc1cccc(C(C)=O)c1	.	?	.	.
SMILES	TRPV1 potentiator	TRPV1 agonist	TRPML1 ag	TRPML1 blocker
COc1ccc(CC(=O)N2CCN(c3cccc(Cl)c3)CC2)cc1OC	.	98	.	.
CC(C)(C)OC(=O)N1CCC(c2c(C(=O)N3CCCCC3)cnn2-c2ccc(F)cc2F)CC1	/	/	.	.
Cc1c(C(=O)Nc2ccncc2)sc2nc(-c3ccccc3)cn12	.	90	.	.
O=c1oc2ccc3ccccc3c2cc1-c1nnc(Nc2ccccc2F)s1	/	/	.	.
Cc1cc(C)n(-c2nc3sc4c(c3c3nnc(SCC(N)=O)n23)CC(C)(C)OC4)n1	.	.	.	.
COc1ccccc1-c1ccc(/C=C2\C=CC(=O)O2)o1	.	?	84	.
COc1ccc2c(CNC3CCCCCC3)c(C(=O)O)n(Cc3ccccc3F)c2c1	/	/	.	.
COc1ccc(CCNc2ncnc3c2c(-c2ccccc2)cn3-c2ccc(Cl)cc2)cc1OC	/	/	77	.
Cc1ccc(C(=O)Nc2ccc(S(=O)(=O)N3CCCC3)cc2)cc1	.	85	.	.
CC(C)(C)n1ncc2c(=O)n(Cc3cc(Cl)ccc3Cl)cnc21	/	/	.	.
Cc1cccc(CSc2nnc3[nH]c(=O)cc(-c4ccccc4)n23)c1	/	/	.	.
CSc1ccc(S(=O)(=O)N2c3ccccc3CC2C)cc1 (centres undefined)	.	.	?	.
CCN1C(=O)CC2CCCC1C2 (centres undefined)	/	/	.	.
Cc1ccc(/C=C/c2onc(C)c2S(=O)(=O)N2CCC(C(=O)N3CCC(N(C)C(C)C)CC3)CC2)cc1	/	/	.	.
COc1ccc(Cn2nnnc2C(c2ccccn2)N2CCN(c3cc(Cl)ccc3C)CC2)cc1 (centres undefined)	.	.	74.3	.
Nc1ccc(-c2c3ccc(=O)cc-3oc3cc(O)ccc23)c(C(=O)O)c1	.	.	84.0	.
COc1cccc(/C=C2\SC(N3CCC(C)CC3)=NC2=O)c1OC	.	93	.	.
CN(C)S(=O)(=O)c1ccc(N2CCCC2)c(C(=O)NCc2ccc(Cl)cc2)c1	.	.	75	.

High-throughput results: PubChem BioAssay, National Center for Advancing Translational Sciences (NCATS)
